Measurements reported in the supplement of paper PMC10037445.
The full ranking holds about 2,900 compounds; the median of “NF-kB SEAP reporter activity, fold change vs agonist alone” is about 0.99, and the highest 2% start at about 2.6. Only a selection was taken, and the highest values are over-represented in it overall.

Legend:
RAW-Dual [1] = experiment: NF-kB SEAP reporter activity, fold change vs agonist alone; cytotoxicity flag (confluency mask): not cytotoxic; higher = enhanced NF-kB activity
Method in brief: (§1)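 RAW-Dual macrophages were seeded in DMEM at 50,000 cells/well in 384-well plates, given 50 nL of library stock by pin tool, and given a PRR agonist 1 h later. Plates were held at 37 °C, 5% CO2 for 20 hours, after which supernatant was read for IRF by QuantiLuc luminescence and for NF-κB by QuantiBlue absorbance at 620 nm. Reporter activity is expressed as fold change over wells that received agonist alone. A well was called cytotoxic when IncuCyte confluency fell below 70% of agonist controls in both mask sets.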

RAW-Dual [2] = experiment: NF-kB SEAP reporter activity, fold change vs agonist alone; higher = enhanced NF-kB activity
Method in brief: as §1

RAW-Dual [3] = experiment: NF-kB SEAP reporter activity, fold change vs agonist alone; cytotoxicity flag (confluency mask): cytotoxic (confluency <70% of control); higher = enhanced NF-kB activity
Method in brief: as §1

[4] = agonist: ODN 1826 (TLR9) 0.5 ug/mL
[5] = agonist: Pam2CSK4 (TLR2/6) 0.1 ug/mL
[6] = agonist: Pam3CSK4 (TLR2/1) 0.1 ug/mL
[7] = library stock concentration (final ~1000-fold dilution): 10 mM, cytotoxicity flag (confluency mask): not cytotoxic, agonist: Imiquimod (TLR7) […]
[8] = library stock concentration (final ~1000-fold dilution): 10 mM, cytotoxicity flag (confluency mask): not cytotoxic, agonist: MPLA (TLR4) […]

CC1c2cccc(O)c2C(=O)C2=C(O)C3(O)C(=O)C(C(N)=O)=C(O)C(N(C)C)C3C(O)C21.CC1c2cccc(O)c2C(=O)C2=C(O)C3(O)C(=O)C(C(N)=O)=C(O)C(N(C)C)C3C(O)C21.CCO.Cl.Cl.O (stereo not drawn) (library stock concentration (final ~1000-fold dilution): 10 mM)
NF-kB SEAP reporter activity (RAW-Dual [1]; agonist: LPS (TLR4) 0.1 ug/mL): 1.6 | NF-kB SEAP reporter activity (RAW-Dual [1]; [4]): 0.969 | NF-kB SEAP reporter activity (RAW-Dual [1]; [5]): 1.26 | NF-kB SEAP reporter activity (RAW-Dual [1]; [6]): 0.938

CC1c2cccc(O)c2C(=O)C2=C(O)C3(O)C(=O)C(C(N)=O)=C(O)C(N(C)C)C3C(O)C21.CC1c2cccc(O)c2C(=O)C2=C(O)C3(O)C(=O)C(C(N)=O)=C(O)C(N(C)C)C3C(O)C21.CCO.Cl.Cl.O (stereo not drawn)
NF-kB SEAP reporter activity (RAW-Dual [2]; [7]): 0.998 | NF-kB SEAP reporter activity (RAW-Dual [2]; [8]): 1.13

O=C(O)/C(S)=C/c1c[nH]c2ccc(F)cc12
NF-kB SEAP reporter activity (RAW-Dual [2]; [7]): 0.865 | NF-kB SEAP reporter activity (RAW-Dual [2]; [8]): 1.08

O=C(O)/C(S)=C/c1c[nH]c2ccc(F)cc12 (library stock concentration (final ~1000-fold dilution): 10 mM)
NF-kB SEAP reporter activity (RAW-Dual [1]; agonist: LPS (TLR4) 0.1 ug/mL): 0.886 | NF-kB SEAP reporter activity (RAW-Dual [1]; [4]): 0.864 | NF-kB SEAP reporter activity (RAW-Dual [1]; [5]): 0.988 | NF-kB SEAP reporter activity (RAW-Dual [1]; [6]): 0.934

COC(=O)C1=C(C)NC(C)=C(C(=O)OCCN2CCN(C(c3ccccc3)c3ccccc3)CC2)C1c1cccc([N+](=O)[O-])c1.Cl.Cl (stereo not drawn) (library stock concentration (final ~1000-fold dilution): 10 mM)
NF-kB SEAP reporter activity (RAW-Dual [1]; agonist: LPS (TLR4) 0.1 ug/mL): 0.834 | NF-kB SEAP reporter activity (RAW-Dual [1]; [4]): 0.364 | NF-kB SEAP reporter activity (RAW-Dual [1]; [5]): 0.241 | NF-kB SEAP reporter activity (RAW-Dual [1]; [6]): 0.405

COC(=O)C1=C(C)NC(C)=C(C(=O)OCCN2CCN(C(c3ccccc3)c3ccccc3)CC2)C1c1cccc([N+](=O)[O-])c1.Cl.Cl (stereo not drawn)
NF-kB SEAP reporter activity (RAW-Dual [2]; [7]): 0.58 | NF-kB SEAP reporter activity (RAW-Dual [2]; [8]): 0.873

CN(C)CCOC(c1ccccc1)c1ccccc1.Cl (library stock concentration (final ~1000-fold dilution): 10 mM)
NF-kB SEAP reporter activity (RAW-Dual [1]; agonist: LPS (TLR4) 0.1 ug/mL): 1.27 | NF-kB SEAP reporter activity (RAW-Dual [1]; [4]): 0.728 | NF-kB SEAP reporter activity (RAW-Dual [1]; [5]): 0.917 | NF-kB SEAP reporter activity (RAW-Dual [1]; [6]): 1.1

CN(C)CCOC(c1ccccc1)c1ccccc1.Cl
NF-kB SEAP reporter activity (RAW-Dual [2]; [7]): 1.39 | NF-kB SEAP reporter activity (RAW-Dual [2]; [8]): 0.886

Cn1cc(CC(N)C(=O)O)c2ccccc21 (stereo not drawn)
NF-kB SEAP reporter activity (RAW-Dual [2]; library stock concentration (final ~1000-fold dilution): 2 mM, cytotoxicity flag (confluency mask): not cytotoxic, agonist: Imiquimod (TLR7) […]): 0.994 | NF-kB SEAP reporter activity (RAW-Dual [2]; library stock concentration (final ~1000-fold dilution): 2 mM, cytotoxicity flag (confluency mask): not cytotoxic, agonist: MPLA (TLR4) […]): 1.05

Cl.Cn1cc(C(=O)C2CCc3nc[nH]c3C2)c2ccccc21 (stereo not drawn)
NF-kB SEAP reporter activity (RAW-Dual [2]; [7]): 0.775 | NF-kB SEAP reporter activity (RAW-Dual [2]; [8]): 0.816

Cl.Cn1cc(C(=O)C2CCc3nc[nH]c3C2)c2ccccc21 (stereo not drawn) (library stock concentration (final ~1000-fold dilution): 10 mM)
NF-kB SEAP reporter activity (RAW-Dual [1]; agonist: LPS (TLR4) 0.1 ug/mL): 1.01 | NF-kB SEAP reporter activity (RAW-Dual [1]; [4]): 0.67 | NF-kB SEAP reporter activity (RAW-Dual [1]; [5]): 0.928 | NF-kB SEAP reporter activity (RAW-Dual [1]; [6]): 0.877

Cl.Cl.Cn1cc(CNCC2CCN(c3ncc(C(=O)NO)cn3)CC2)c2ccccc21 (library stock concentration (final ~1000-fold dilution): 10 mM)
NF-kB SEAP reporter activity (RAW-Dual [3]; agonist: LPS (TLR4) 0.1 ug/mL): 7.01 | NF-kB SEAP reporter activity (RAW-Dual [3]; [4]): 1.95 | NF-kB SEAP reporter activity (RAW-Dual [3]; [5]): 1.13 | NF-kB SEAP reporter activity (RAW-Dual [3]; [6]): 1.93

Cl.Cl.Cn1cc(CNCC2CCN(c3ncc(C(=O)NO)cn3)CC2)c2ccccc21
NF-kB SEAP reporter activity (RAW-Dual [2]; library stock concentration (final ~1000-fold dilution): 10 mM, cytotoxicity flag (confluency mask): cytotoxic (confluency <70% of control), agonist: Imiquimod (TLR7) […]): 2.52 | NF-kB SEAP reporter activity (RAW-Dual [2]; library stock concentration (final ~1000-fold dilution): 10 mM, cytotoxicity flag (confluency mask): cytotoxic (confluency <70% of control), agonist: MPLA (TLR4) […]): 2.65
